# From PubChem BioAssay (Tox21)
# “And” between values parts separate entries of the source, which are not always exact repeats. Identical values can stand only once. Inconclusive results are not listed. A call without a number means that no potency is given here. Some structures have more than one record in an assay (separate samples or runs), and their calls can disagree. The source made the active and inactive calls. Unless noted, calls come from the whole dose curve; as a rule, active = well fitted curve in the direction sought with a large enough effect in the repeat runs; inconclusive = weak or mixed curves; inactive = no such curve, though single readings can be large; an effect the other way counts as inactive or inconclusive.
# Columns and labels:
# [1] = qHTS assay to identify small molecule antagonists of the sonic hedgehog signaling (Shh) pathway (AID 1259369; calls by dose curve; note: nearly all actives have a fitted effect of over 45% in size; note: potency is the fitted concentration of half-maximal effect)
# Outline: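 Screening used 3T3Gli1-Luc cells at 2,000 per well, compounds delivered in DMSO, and conditioned medium as agonist stimulus; plates incubated 24hr at 37 C and 5% CO2 before a 30min luciferase step.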
# [2] = target: Estrogen receptor beta (Homo sapiens) (UniProt Q92731); test: qHTS assay to identify small molecule agonists of the estrogen receptor beta (ER-beta) signaling pathway (AID 1259377; active = well fitted activation curve with a large enough effect in the signal ratio in the repeat runs, not every such curve was filed as active; the % refers to the signal ratio; note: potency is the fitted concentration of half-maximal effect)
# Sequence of Estrogen receptor beta (Homo sapiens) (Q92731 whole entry, looked up, the tested form may be a part): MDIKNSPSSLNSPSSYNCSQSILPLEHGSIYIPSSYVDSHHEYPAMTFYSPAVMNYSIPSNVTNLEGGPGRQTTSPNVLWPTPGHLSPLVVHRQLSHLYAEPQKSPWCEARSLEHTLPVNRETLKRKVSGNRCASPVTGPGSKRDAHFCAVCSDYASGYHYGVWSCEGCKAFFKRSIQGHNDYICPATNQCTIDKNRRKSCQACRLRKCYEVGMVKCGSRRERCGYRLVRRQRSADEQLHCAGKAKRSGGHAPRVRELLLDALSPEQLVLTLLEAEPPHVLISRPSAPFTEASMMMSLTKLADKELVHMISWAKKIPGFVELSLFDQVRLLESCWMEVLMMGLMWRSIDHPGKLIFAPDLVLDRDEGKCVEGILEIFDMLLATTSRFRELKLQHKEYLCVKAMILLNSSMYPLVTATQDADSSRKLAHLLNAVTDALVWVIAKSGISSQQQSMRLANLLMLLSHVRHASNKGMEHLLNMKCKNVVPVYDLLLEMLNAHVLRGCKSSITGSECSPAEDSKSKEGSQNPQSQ
# Outline: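 Agonist mode cell assay in GripTite HEK293T cells expressing an ER-beta fusion that drives beta-lactamase from an Upstream Activator Sequence; 16 hr compound exposure at 37C, then 2 h LiveBLAzer B/G FRET substrate at room temperature, fluorescence read-out.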
# [3] = qHTS assay to identify small molecule agonists of the androgen receptor (AR) signaling pathway in the presence of an antagonist - cell viability counter screen (AID 1259379); note: nearly all actives have a fitted effect of over 25% in size; note: potency is the fitted concentration of half-maximal effect;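 for activity change, negative = cytotoxicity: MDA-kb2 human breast cancer cells carrying an MMTV luciferase reporter; series mostly up to about 92 µM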
# Outline: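 In MDA-kb2 cells (human breast carcinoma, MMTV-luciferase), compounds at 15 concentrations plus 3.0uM nilutamide; 16 hr, 37C, 0% CO2; CellTiter-Fluor fluorescence read for viability.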
# [4] = qHTS assay to identify small molecule agonists of the estrogen receptor beta (ER-beta) signaling pathway - cell viability counter screen (AID 1259380); note: nearly all actives have a fitted effect of over 30% in size; note: potency is the fitted concentration of half-maximal effect
# Outline: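 Viability of ER-beta-UAS-bla HEK293T cells was determined by CellTiter-Glo luminescence following 16 hr treatment with test compounds at 37C.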
# [5] = target: Estrogen receptor (Homo sapiens) (UniProt P03372); test: qHTS assay to identify small molecule agonists of the estrogen receptor alpha (ER-alpha) signaling pathway in the presence of an antagonist (AID 1259383; calls by dose curve; note: nearly all actives have a fitted effect of over 15% in size; note: potency is the fitted concentration of half-maximal effect; for activation: top concentration of the series differs between compounds)
# Sequence of Estrogen receptor (Homo sapiens) (P03372 whole entry, looked up): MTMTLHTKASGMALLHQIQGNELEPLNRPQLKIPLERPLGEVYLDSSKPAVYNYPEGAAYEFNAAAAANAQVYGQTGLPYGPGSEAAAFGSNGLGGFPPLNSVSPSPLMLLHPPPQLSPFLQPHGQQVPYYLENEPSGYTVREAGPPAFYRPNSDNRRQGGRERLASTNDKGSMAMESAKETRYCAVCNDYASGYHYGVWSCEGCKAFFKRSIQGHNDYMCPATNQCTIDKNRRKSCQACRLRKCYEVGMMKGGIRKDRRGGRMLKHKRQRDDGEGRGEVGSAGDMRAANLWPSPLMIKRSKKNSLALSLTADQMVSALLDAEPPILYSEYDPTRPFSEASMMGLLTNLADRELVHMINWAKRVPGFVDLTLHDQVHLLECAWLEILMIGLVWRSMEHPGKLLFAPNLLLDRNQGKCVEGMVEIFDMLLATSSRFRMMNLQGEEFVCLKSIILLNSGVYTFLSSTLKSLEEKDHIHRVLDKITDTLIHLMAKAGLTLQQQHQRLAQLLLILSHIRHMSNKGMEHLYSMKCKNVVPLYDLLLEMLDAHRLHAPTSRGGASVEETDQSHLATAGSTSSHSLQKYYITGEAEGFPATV
# Outline: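 In VM7Luc4E2 cells, 4,000 per well, compounds at 15 concentrations were co-incubated 22hr at 37C with 10.0nM final ICI-182,780. Luminescence from the stably transfected 4×ERE-luciferase reporter was recorded 30min after ONE-Glo addition.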
# [6] = qHTS assay to identify small molecule agonists of the estrogen receptor alpha (ER-alpha) signaling pathway in the presence of an antagonist - cell viability counter screen (AID 1259386);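 note: cells exposed to compounds for 22 h at 37 °C before the viability read; nearly all actives have a fitted effect of over 30% in size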; note: potency is the fitted concentration of half-maximal effect; for activity change, negative = cytotoxicity: series mostly up to about 92 µM
# Outline: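 Fluorescent CellTiter-Fluor viability signal from VM7Luc4E2 cells, with the reagent added during the final hour of a 22hr compound exposure at 37C in the presence of 10.0nM ICI-182,780.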
# [7] = qHTS assay to identify small molecule antagonists of the estrogen receptor beta (ER-beta) signaling pathway - cell viability counter screen (AID 1259382); note: nearly all actives have a fitted effect of over 55% in size; note: potency is the fitted concentration of half-maximal effect;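 for activity change, negative = cytotoxicity: HEK293T cells carrying ER-beta-UAS-bla reporter stimulated with estradiol; series mostly up to about 92 µM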
# Outline: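 Tox21 10K library tested in qHTS format on ER-beta-bla HEK293T cells stimulated with 1nM E2; 16 hr treatment at 37C. Same-well CellTiter-Glo luminescence served as the cell viability measure.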
# [8] = qHTS assay to identify small molecule agonists or antagonists of the thyroid stimulating hormone receptor (TSHR) signaling pathway - wild type cell line counter screen (AID 1259384; calls by dose curve; note: potency is the fitted concentration of half-maximal effect)
# Outline: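 Wild-type HEK293 cells were plated 18 h at 37 C/5% CO2, pin-dosed with compound plus Ro20-1724 medium, held 30 min at room temperature, then given cAMP-d2 and anti-cAMP-cryptate; fluorescence was read after 1 h. Fifteen concentrations, triplicate.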
# [9] = target: Thyrotropin receptor (Homo sapiens) (UniProt P16473); test: qHTS assay to identify small molecule antagonists of the thyroid stimulating hormone receptor (TSHR) signaling pathway (AID 1259385; calls by dose curve; note: nearly all actives have a fitted effect of over 20% in size; note: potency is the fitted concentration of half-maximal effect)
# Sequence of Thyrotropin receptor (Homo sapiens) (P16473 whole entry, looked up): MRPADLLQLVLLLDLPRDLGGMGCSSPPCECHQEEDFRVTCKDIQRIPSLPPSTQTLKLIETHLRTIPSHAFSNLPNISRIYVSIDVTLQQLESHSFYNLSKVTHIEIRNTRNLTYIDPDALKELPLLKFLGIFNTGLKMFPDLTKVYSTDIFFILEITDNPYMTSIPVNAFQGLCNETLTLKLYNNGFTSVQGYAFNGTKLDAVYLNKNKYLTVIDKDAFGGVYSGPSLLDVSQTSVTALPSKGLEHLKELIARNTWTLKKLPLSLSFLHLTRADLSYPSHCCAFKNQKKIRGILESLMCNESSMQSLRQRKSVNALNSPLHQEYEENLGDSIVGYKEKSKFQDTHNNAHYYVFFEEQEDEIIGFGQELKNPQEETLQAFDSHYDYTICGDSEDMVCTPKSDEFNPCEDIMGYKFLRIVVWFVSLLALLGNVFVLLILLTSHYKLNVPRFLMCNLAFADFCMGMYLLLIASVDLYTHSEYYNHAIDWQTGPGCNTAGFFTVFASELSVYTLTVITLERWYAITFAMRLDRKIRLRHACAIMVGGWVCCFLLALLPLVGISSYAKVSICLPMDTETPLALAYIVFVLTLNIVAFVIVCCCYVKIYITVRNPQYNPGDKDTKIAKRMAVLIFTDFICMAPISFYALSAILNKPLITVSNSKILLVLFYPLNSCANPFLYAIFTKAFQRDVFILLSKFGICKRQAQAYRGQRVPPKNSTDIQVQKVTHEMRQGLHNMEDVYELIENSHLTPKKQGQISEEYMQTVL
# Outline: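 TSHR-HEK293 cells were plated and held 18 h at 37C/5% CO2, then given compound plus Ro20-1724 and stimulated with TSH at 1.5 ng/mL final. After 30 min at room temperature, cAMP was detected with cAMP-d2/anti-cAMP-cryptate (1 h) by fluorescence.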
# [10] = target: Androgen receptor (Homo sapiens) (UniProt P10275); test: qHTS assay to identify small molecule agonists of the androgen receptor (AR) signaling pathway in the presence of an antagonist (AID 1259381; calls by dose curve; note: nearly all actives have a fitted effect of over 15% in size)
# Sequence of Androgen receptor (Homo sapiens) (P10275 whole entry, looked up): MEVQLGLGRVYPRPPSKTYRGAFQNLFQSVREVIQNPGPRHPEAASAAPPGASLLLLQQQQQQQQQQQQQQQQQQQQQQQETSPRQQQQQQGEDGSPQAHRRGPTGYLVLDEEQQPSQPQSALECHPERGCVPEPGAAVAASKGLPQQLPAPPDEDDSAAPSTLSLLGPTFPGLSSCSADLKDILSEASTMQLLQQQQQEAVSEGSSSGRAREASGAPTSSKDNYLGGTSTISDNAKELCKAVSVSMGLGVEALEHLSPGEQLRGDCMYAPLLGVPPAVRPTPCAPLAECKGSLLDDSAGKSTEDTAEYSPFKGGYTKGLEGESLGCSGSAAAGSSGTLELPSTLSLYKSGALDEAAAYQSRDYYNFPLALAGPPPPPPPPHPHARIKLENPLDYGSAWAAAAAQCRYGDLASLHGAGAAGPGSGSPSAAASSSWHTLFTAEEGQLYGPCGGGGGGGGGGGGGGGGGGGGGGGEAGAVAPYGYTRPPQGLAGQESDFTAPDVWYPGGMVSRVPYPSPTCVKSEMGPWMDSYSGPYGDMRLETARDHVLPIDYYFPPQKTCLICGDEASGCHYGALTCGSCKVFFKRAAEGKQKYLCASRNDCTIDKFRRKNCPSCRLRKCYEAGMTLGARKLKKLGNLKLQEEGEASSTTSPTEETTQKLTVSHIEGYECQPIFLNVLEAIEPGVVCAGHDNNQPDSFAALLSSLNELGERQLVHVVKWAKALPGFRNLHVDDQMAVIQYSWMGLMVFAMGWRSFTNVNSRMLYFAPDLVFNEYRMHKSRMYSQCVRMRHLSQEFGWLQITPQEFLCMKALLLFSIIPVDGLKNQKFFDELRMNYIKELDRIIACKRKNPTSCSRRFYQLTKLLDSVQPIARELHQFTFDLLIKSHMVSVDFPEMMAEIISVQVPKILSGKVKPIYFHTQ
# Outline: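 Here, 15-concentration compound series were pin-transferred onto MDA-kb2 MMTV-luciferase cells already dosed with nilutamide (3.0uM final). After 16hr at 37C, ONE-Glo was added and luminescence read 30min later at room temperature.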
SMILES,Potency [1],Potency [2],Potency [3],Potency [4],Potency [5],Potency [6],Potency [7],Potency [8],Potency [9],Potency [10],"activity change, negative = cytotoxicity [4]"
CCc1nc(N)nc(N)c1-c1ccc(Cl)cc1,17.5 µM (active) and 27.3 µM (active),inactive,inactive,21.7 µM (active) and 18.8 µM (active),inactive,inactive,–,–,–,–,–
Nc1c2c(nc3ccccc13)CCCC2,8.63 µM (active) and 13.7 µM (active),inactive,inactive,inactive,inactive,inactive,inactive,inactive,inactive,–,–
CN(C)CCOC(c1ccccc1)c1ccccc1,inactive,inactive,inactive,inactive,inactive,inactive,–,inactive,inactive,inactive,–
NC(=O)c1cccnc1,inactive,inactive,inactive,inactive,inactive,inactive,inactive,inactive,inactive,–,–
O=C(O)CC(O)C(=O)O (stereo not given),inactive,inactive,inactive,inactive,–,inactive,inactive,inactive,inactive,–,–
CC(C)NCC(O)c1ccc(O)c(O)c1 (stereo not given),inactive,inactive,inactive,inactive,–,54.5 µM (active),inactive,4.98 nM (active) and 5.87 nM (active) and 5.7 nM (active),inactive,–,–
C=C(C)C(=O)OCC(C)O (stereo not given),inactive,inactive,inactive,inactive,inactive,inactive,inactive,inactive,inactive,–,–
Cc1cn([C@H]2C=C[C@@H](CO)O2)c(=O)[nH]c1=O,inactive,inactive,inactive,inactive,–,inactive,inactive,inactive,inactive,–,–
NC1CCCCC1,inactive,2.75 µM (active) and inactive,inactive,inactive,1.09 µM (active) and inactive,inactive,inactive,inactive,inactive,–,–
CN(C)CCOC(C)(c1ccccc1)c1ccccn1 (stereo not given),inactive,inactive,inactive,inactive,–,inactive,inactive,inactive,inactive,–,–
CCCCOC(=O)c1ccc(O)cc1,inactive,inactive,inactive,inactive,–,inactive,inactive,inactive,inactive,inactive,–
CCN(CC)C(=O)c1cccc(C)c1,inactive,inactive,inactive,inactive,inactive,inactive,inactive,inactive,inactive,–,–
CCCCCCCC(=O)OCC(COC(=O)CCCCCCC)OC(=O)CCCCCCC,inactive,inactive,inactive,inactive,inactive,inactive,–,inactive,inactive,–,–
O=c1[nH]cc(F)c(=O)[nH]1,inactive,inactive,inactive,10.1 µM (active) and 12.5 µM (active) and inactive,inactive,inactive,–,inactive,inactive,–,–
O=S1(=O)OC(c2ccc(O)cc2)(c2ccc(O)cc2)c2ccccc21,27.3 µM (active) and inactive,inactive,30.6 µM (active) and 19.3 µM (active) and 10.6 µM (active),inactive,inactive,19.3 µM (active) and 17.2 µM (active) and 13.3 µM (active),–,–,–,–,–
Nc1ccc(S(N)(=O)=O)cc1,inactive,inactive,inactive,inactive,–,inactive,inactive,inactive,inactive,–,–
NS(=O)(=O)O,inactive,inactive,inactive,inactive,–,inactive,inactive,–,–,–,–
CNNCc1ccc(C(=O)NC(C)C)cc1,inactive,inactive,inactive,inactive,–,inactive,–,inactive,inactive,–,–
OC[C@H]1O[C@H](O[C@]2(CCl)O[C@H](CCl)[C@@H](O)[C@@H]2O)[C@H](O)[C@@H](O)[C@H]1Cl,inactive,inactive,inactive,inactive,–,inactive,–,inactive,inactive,–,–
Cc1c(C(=O)O)c(O)cc2c1C(=O)c1c(O)c([C@@H]3O[C@H](CO)[C@@H](O)[C@H](O)[C@H]3O)c(O)c(O)c1C2=O,inactive,inactive,18.9 µM (active) and 15.4 µM (active),inactive,inactive,26.6 µM (active) and 15.4 µM (active) and 13.3 µM (active),–,–,–,–,–

SMILES,Potency [1],Potency [2],Potency [3],Potency [4],Potency [5],Potency [6],Potency [7],Potency [8],Potency [9],Potency [10],"activity change, negative = cytotoxicity [4]"
CC(C)C(=O)Nc1ccc([N+](=O)[O-])c(C(F)(F)F)c1,17.7 µM (active),inactive,–,inactive and 24.3 µM (active),inactive,–,–,inactive,inactive,–,–
C/C=C/C=C/C(=O)O,inactive,inactive,inactive,–,–,inactive,–,inactive,inactive,–,-4.84% [at 8.39 µM] (inactive)
NS(=O)(=O)c1cc2c(cc1Cl)NCNS2(=O)=O,inactive,inactive,inactive,inactive,inactive,inactive,–,inactive,inactive,–,–
CC1(C)O[C@@H]2C[C@H]3[C@@H]4CCC5=CC(=O)C=C[C@]5(C)[C@@]4(F)[C@@H](O)C[C@]3(C)[C@]2(C(=O)CO)O1,inactive,inactive,inactive,inactive,–,inactive,inactive,–,–,–,–
COc1ccc(C(Cl)=C(c2ccc(OC)cc2)c2ccc(OC)cc2)cc1,inactive,inactive,inactive,inactive,15.3 µM (active) and 8.41 µM (active),inactive,–,–,–,–,–
CCCCCCCCCCCCCCCC[N+](C)(C)Cc1ccccc1,1.78 µM (active) and 6.98 µM (active) and 150 nM (active),inactive,35.5 µM (active) and 55.5 µM (active),14.1 µM (active) and 22.1 µM (active) and 11.9 µM (active),inactive,inactive,35.5 µM (active) and 17.5 µM (active) and 10.6 µM (active),–,–,–,–
CCOc1ccc(NC(C)=O)cc1,inactive,inactive,inactive,inactive,inactive,inactive,inactive,inactive,inactive,inactive,–
Nc1c(N=Nc2ccc(-c3ccc(N=Nc4cc(S(=O)(=O)O)c5ccccc5c4N)cc3)cc2)cc(S(=O)(=O)O)c2ccccc12,inactive,inactive,24.3 µM (active),–,–,17.2 µM (active),inactive,–,–,–,–
O=CC(=O)c1ccccc1,inactive,inactive,inactive,inactive,inactive,inactive,inactive,inactive,–,–,–
Oc1ccccc1,inactive,–,inactive,inactive,–,inactive,inactive,inactive,inactive,–,–
Cc1cc(C)nc(NS(=O)(=O)c2ccc(N)cc2)n1,inactive,–,inactive,inactive,–,inactive,inactive,inactive,inactive,–,–
CN1[C@@H]2CC(OC(=O)[C@H](CO)c3ccccc3)C[C@H]1[C@@H]1O[C@@H]12 (stereo not given in full),inactive,–,inactive,inactive,inactive,inactive,–,inactive,inactive,–,–
CCCCNC(=O)NS(=O)(=O)c1ccc(C)cc1,inactive,–,inactive,inactive,–,inactive,inactive,–,–,–,–
CN(C)C(=O)Nc1ccc(Cl)c(Cl)c1,inactive,–,inactive,inactive,inactive,inactive,inactive,inactive,inactive,inactive,–
O=C1NC(=O)C(c2ccccc2)(c2ccccc2)N1,inactive,–,inactive,inactive,–,inactive,inactive,inactive,inactive,–,–
CCCCCCc1ccc(O)cc1O,43.4 µM (active),–,inactive,48.7 µM (active) and 48.6 µM (active),–,inactive,48.7 µM (active) and inactive,inactive,inactive,inactive,–
CC/C(=C(\c1ccccc1)c1ccc(OCCN(C)C)cc1)c1ccccc1,23.7 µM (active) [middle of 4 runs],–,69 µM (active) and 48.9 µM (active) and 48.6 µM (active),24.5 µM (active) [middle of 5 runs],–,inactive and 61.6 µM (active),27.3 µM (active) and 21.9 µM (active) and 29.8 µM (active),inactive,61.5 µM (active) and 21.1 µM (active),–,–
O=C(O)c1ccccc1,inactive,–,inactive,inactive,inactive,inactive,inactive,inactive,inactive,–,–
CN[C@H]1CC[C@@H](c2ccc(Cl)c(Cl)c2)c2ccccc21,18.8 µM (active),–,inactive,29.8 µM (active),inactive,inactive,18.8 µM (active),inactive,inactive,–,–
C=CCc1ccc(O)c(OC)c1,inactive,–,inactive,inactive,inactive,inactive,–,inactive,inactive,–,–
